Screening data: PubChem, several laboratories
hDAT+cocaine – modulates human dopamine transporter uptake under cocaine | Q01959 | LLC-PK1 hDAT cells, [14C]-dopamine uptake with cocaine IC80; actives deviate in either direction | B-score at 10 µM | 110,000 compounds, 1.3% hits | AID 449768;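 active = Z score or B-score, a plate-position-corrected score, falls beyond the plate's 99.7% confidence bounds, in either direction; inactive = both scores lie inside the 99.7% bounds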;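 also: scored against the spread of the other compound wells on the same plate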
PostGolgi yeast – growth inhibition of a yeast mutant, post-Golgi transport screen; inhibition, % at 10 µM; post-Golgi transport phenotypic cell assay; 98,000 compounds, 0.9% hits; AID 739;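 also: yeast cells grown in 1536-well plates; yeast grown about 18 h at 30C before absorbance read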
PLAP activator – activators of human placental alkaline phosphatase; purified PLAP enzyme, luminescent substrate read-out; active compounds read high; activation fold at 20 µM; 96,000 compounds, 1.2% hits; in the data active = activation fold above about 2
Target sequence (P05187 whole entry, looked up): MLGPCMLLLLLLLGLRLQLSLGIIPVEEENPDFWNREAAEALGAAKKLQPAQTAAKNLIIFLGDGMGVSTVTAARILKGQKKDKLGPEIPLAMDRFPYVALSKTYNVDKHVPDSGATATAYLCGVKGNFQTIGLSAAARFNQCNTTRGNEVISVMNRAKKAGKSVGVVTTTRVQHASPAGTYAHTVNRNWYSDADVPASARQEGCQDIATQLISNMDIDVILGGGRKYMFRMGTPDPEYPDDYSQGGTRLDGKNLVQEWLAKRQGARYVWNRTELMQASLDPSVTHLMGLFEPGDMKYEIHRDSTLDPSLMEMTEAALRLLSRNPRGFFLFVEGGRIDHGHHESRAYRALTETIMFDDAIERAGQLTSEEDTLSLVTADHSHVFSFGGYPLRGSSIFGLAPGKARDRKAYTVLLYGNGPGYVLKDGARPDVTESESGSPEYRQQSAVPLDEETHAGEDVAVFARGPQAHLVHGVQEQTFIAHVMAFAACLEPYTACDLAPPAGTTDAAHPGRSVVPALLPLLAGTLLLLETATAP
PostGolgi ctrl – growth of the yeast control strain, post-Golgi counter-screen. 98,000 compounds, 5% hits. efflux-deficient yeast background strain, growth absorbance A615, 16 h. inhibition, % at 10 µM
Cav32 inh – human Cav3.2 channel inhibition, primary screen; O95180; Cav3.2-expressing cells, Fluo-4 calcium fluorescence FDSS; active compounds read low; B-score at 10 µM; 100,000 compounds, 4% hits; AID 449739;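 active = single-dose well whose peak fluorescence ratio is a statistical outlier from its plate by either plate-standardised score or position-corrected B-score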
* marks the source's active call; other numbers are inactive results. In the library only some 9.6% were active in any assay of this set; here they are far more common. Rule as the data show it, unless noted: active = inhibition above about 30%; inactive = the rest.

What do the screens show for `Cc1cc(Cl)ccc1OCC(=O)N1CC(C)CC(C)C1` (stereo not given)?
hDAT+cocaine: 0.58; PostGolgi yeast: -8; PLAP activator: 1.4; PostGolgi ctrl: 29; Cav32 inh: -5.3*

What do the screens show for `N#C/C(=N\Nc1ccc(Cl)cc1)C(=O)c1ccccc1`?
hDAT+cocaine: -1.5; PostGolgi yeast: 7; PLAP activator: 1.4; PostGolgi ctrl: 79*; Cav32 inh: -5.5*

How did CCOC(=O)C1C(=O)NC(C)C1c1ccccc1 (stereo not given) do in these assays?
hDAT+cocaine: 0.38; PostGolgi yeast: 20; PLAP activator: 1.2; PostGolgi ctrl: 5; Cav32 inh: -0.17

Results for O=C1CC(c2ccc(Cl)cc2)CC(O)=C1C=NCc1ccc(Cl)c(Cl)c1 (stereo not given) ?
hDAT+cocaine: 0.6; PostGolgi yeast: -7; PLAP activator: 0.9; PostGolgi ctrl: 8; Cav32 inh: -0.078

What do the screens show for `CN(C)CC(O)COc1cc2ccccc2cc1C(=O)N1CCCCC1` (stereo not given)?
hDAT+cocaine: 0.096; PostGolgi yeast: -3; PLAP activator: 1.6; PostGolgi ctrl: -9; Cav32 inh: 1.3

What do the screens show for `CCc1ccc(NC(=O)Cc2cn(C)c3ccccc23)cc1`?
hDAT+cocaine: 0.74; PostGolgi yeast: 0; PLAP activator: 0.8; PostGolgi ctrl: 4; Cav32 inh: -4.8*

What do the screens show for `CC1(C)CC(=O)C2=C(C1)OC(N)=C(C#N)C21C(=O)N2CCCc3cccc1c32` (stereo not given)?
hDAT+cocaine: 0.75; PostGolgi yeast: -6; PLAP activator: 1.1; PostGolgi ctrl: 34*; Cav32 inh: 0.05

How did COC(=O)C(C(=O)OC)C(C[N+](=O)[O-])c1ccc(OC)c(OC)c1 (stereo not given) do in these assays?
hDAT+cocaine: 0.09; PostGolgi yeast: -4; PLAP activator: 1; PostGolgi ctrl: 33*; Cav32 inh: 1.6

How did NC(=O)C1CCN(C(=O)N2c3ccccc3Sc3ccccc32)CC1 do in these assays?
hDAT+cocaine: -0.33; PostGolgi yeast: 4; PLAP activator: 1.5; PostGolgi ctrl: 2; Cav32 inh: -2.2

Results for CCOC(=O)C(C(=O)Nc1cccc(C)n1)C1CCCCC1 (stereo not given) ?
hDAT+cocaine: 0.11; PostGolgi yeast: -4; PLAP activator: 1.2; PostGolgi ctrl: 3; Cav32 inh: -0.74

Results for COc1ccc(CCNC(=O)c2cc(-c3ccc(C)cc3O)n[nH]2)cc1OC ?
hDAT+cocaine: 0.86; PostGolgi yeast: -2; PLAP activator: 2*; PostGolgi ctrl: 20; Cav32 inh: -0.68

Results for Cc1ccc(C)c(S(=O)(=O)NC(CCC(N)=O)C(=O)O)c1 (stereo not given) ?
hDAT+cocaine: -1.1; PLAP activator: 0.8; Cav32 inh: 0.48

Results for Cc1cc(C)nc(N2CCCC(C(=O)Nc3nc4ccc(S(C)(=O)=O)cc4s3)C2)n1 (stereo not given) ?
hDAT+cocaine: 2.3; PostGolgi yeast: -3; PLAP activator: 1.5; PostGolgi ctrl: 34*; Cav32 inh: -1.1

Results for Cc1cc(Cl)ccc1OCCCC(=O)Nc1cccnc1 ?
hDAT+cocaine: 0.0069; PostGolgi yeast: 34*; PLAP activator: 0.8; PostGolgi ctrl: 25; Cav32 inh: -0.45

How did O=C(Nc1cccc(F)c1)N1CC=C(c2ccc(Cl)cc2)CC1 do in these assays?
hDAT+cocaine: 0.19; PostGolgi yeast: 22; PLAP activator: 1.2; PostGolgi ctrl: 41*; Cav32 inh: -7.4*

Results for Oc1ccccc1-c1nc(N2CCN(Cc3ccccc3)CC2)c2ccccc2n1 ?
hDAT+cocaine: -0.47; PostGolgi yeast: -5; PLAP activator: 1.2; PostGolgi ctrl: 42*; Cav32 inh: -0.54

What do the screens show for `CCCSc1nc2c(=O)[nH][nH]c(=O)c2n1Cc1ccccc1`?
hDAT+cocaine: -0.08; Cav32 inh: -0.11

How did C=CCN(CC=C)CC(O)Cn1c2ccccc2c2ccccc21 (stereo not given) do in these assays?
hDAT+cocaine: 0.63; PostGolgi yeast: -1; PLAP activator: 1.3; PostGolgi ctrl: 10; Cav32 inh: -3.4*

What do the screens show for `Cc1nn(-c2ccc(F)cc2)c2sc(C(=O)N3CCCCCC3)cc12`?
hDAT+cocaine: 1.9; PostGolgi yeast: -7; PLAP activator: 0.9; PostGolgi ctrl: 31*; Cav32 inh: -0.6

What do the screens show for `CCCn1c(SCC(=O)N2CCCc3ccccc32)nc2c1c(=O)n(C)c(=O)n2C`?
PLAP activator: 1.7

How did CCC(C)(C)n1nnnc1C(c1ccc2ncccc2c1)N1CCCC(C)C1 (stereo not given) do in these assays?
hDAT+cocaine: -0.61; Cav32 inh: -2.1

Results for Cc1noc(C)c1S(=O)(=O)N(CC(=O)N1CCCCCC1)c1ccc(C(C)C)cc1 ?
hDAT+cocaine: 0.065; PostGolgi yeast: -1; PLAP activator: 1.5; PostGolgi ctrl: 32*; Cav32 inh: -4.1*

What do the screens show for `CCN(CC)S(=O)(=O)c1cccc(C(=O)OCc2cc(=O)n3nc(C)sc3n2)c1`?
hDAT+cocaine: 0.81; PostGolgi yeast: 7; PLAP activator: 1.1; PostGolgi ctrl: 3; Cav32 inh: -0.1

How did CCN1CCN(C(=O)c2ccc(Cn3c(=O)[nH]c4cc(OC)c(OC)cc4c3=O)cc2)CC1 do in these assays?
hDAT+cocaine: 0.05; PostGolgi yeast: -2; PLAP activator: 1.7; PostGolgi ctrl: -3; Cav32 inh: -0.065

What do the screens show for `CCOC(=O)c1nn(-c2ccccc2C)c2nc(-c3ccc(Cl)cc3)c(C#N)c(=O)n12`?
hDAT+cocaine: 0.78; PostGolgi yeast: -12; PLAP activator: 1; PostGolgi ctrl: 15; Cav32 inh: -0.036

Results for Cc1cccc(-n2c(C)n[nH]c2=S)c1 ?
hDAT+cocaine: 0.24; PostGolgi yeast: -2; PLAP activator: 1; PostGolgi ctrl: 2; Cav32 inh: 0.16

Results for Cc1ccc(S(=O)(=O)c2nc(-c3ccccc3)oc2NCc2cccnc2)cc1 ?
hDAT+cocaine: 1.6; PostGolgi yeast: -13; PLAP activator: 1.5; PostGolgi ctrl: 6; Cav32 inh: -5.3*

Results for Cc1ccc(C)c(N(C(=O)Cc2cccs2)C(C(=O)NC2CCCC2)c2ccc(C)o2)c1 (stereo not given) ?
hDAT+cocaine: 0.97; PostGolgi yeast: -12; PLAP activator: 0.9; PostGolgi ctrl: 3; Cav32 inh: 0.016

How did COCC(COCCCNC(=O)Nc1ccc(Br)cc1)OC (stereo not given) do in these assays?
hDAT+cocaine: 0.4; PostGolgi yeast: 11; PLAP activator: 1; PostGolgi ctrl: 3; Cav32 inh: 0.9

How did C=CCc1cccc(CNc2nc3ccccc3n2C(C)C)c1O do in these assays?
PostGolgi yeast: -5; PLAP activator: 0.9; PostGolgi ctrl: 47*

Results for Cc1ccc(C(C(=O)NCc2ccco2)N(CCc2ccccc2)C(=O)Cn2nnc3ccccc32)o1 (stereo not given) ?
PostGolgi yeast: -3; PLAP activator: 1.2; PostGolgi ctrl: -6; Cav32 inh: -5.6*

What do the screens show for `CCN(CC(N)=O)S(=O)(=O)c1ccc(Br)cc1`?
hDAT+cocaine: 0.93; PostGolgi yeast: 4; PLAP activator: 0.8; PostGolgi ctrl: 0; Cav32 inh: 0.48

How did CC12CC(c3ccccc3O1)C(C(=O)NCc1ccccc1)C(=O)N2 (stereo not given) do in these assays?
hDAT+cocaine: 0.0048; PostGolgi yeast: 35*; PLAP activator: 0.9; PostGolgi ctrl: 10; Cav32 inh: -1.6

Results for CCOc1ccc(Nc2nc(NCCN3CCOCC3)nc(OC)n2)cc1 ?
hDAT+cocaine: -0.41; PostGolgi yeast: 4; PLAP activator: 1.3; PostGolgi ctrl: -9; Cav32 inh: 1.4
